Inconclusive results are not listed. Calls of active or inactive are those of the source. Unless noted, calls come from the whole dose curve; as a rule, active = well fitted curve in the direction sought with a large enough effect in the repeat runs; inconclusive = weak or mixed curves; inactive = no such curve, though single readings can be large; an effect the other way counts as inactive or inconclusive.
Legend:
[1] = qHTS assay to identify small molecule agonists of the hypoxia (HIF-1) signaling pathway - cell viability counter screen (AID 1224844; calls by dose curve; note: nearly all actives have a fitted effect of over 50% in size; note: potency is the fitted concentration of half-maximal effect)
Method in brief: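 In this counter screen, HRE-bla ME-180 cell viability after 17 hrs of compound exposure at 37C was read by CellTiter-Glo luminescence, multiplexed with the beta-lactamase reporter measurement.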

[2] = qHTS assay to identify small molecule agonists of H2AX (AID 1224845; active = well fitted activation curve with a large enough effect in the signal ratio in the repeat runs, not every such curve was filed as active; the % refers to the signal ratio; note: potency is the fitted concentration of half-maximal effect)
Method in brief: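 Wild-type CHO-K1 cells plated overnight, then exposed 3 hr at 37C to compounds at 15 concentrations (0.76% DMSO). Lysed, then HTRF anti-pH2AX(S139)-cryptate/anti-H2AX-d2 detection after 24 hr at room temperature; emissions 665 and 620 nm.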

[3] = qHTS assay to identify small molecule agonists of H2AX - cell viability counter screen (AID 1224847; calls by dose curve; note: nearly all actives have a fitted effect of over 30% in size; note: potency is the fitted concentration of half-maximal effect)
Method in brief: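 We seed wild-type CHO-K1 cells overnight, treat them for 3 hr at 37C with compounds in 15-concentration series, and quantify remaining viability by CellTiter-Glo luminescence.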

[4] = qHTS assay to identify small molecule antagonists of the estrogen related receptor (ERR) signaling pathway from Tox21 library (AID 1224848); note: nearly all actives have a fitted effect of over 50% in size; note: potency is the fitted concentration of half-maximal effect
Method in brief: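 Tox21 10K compounds in DMSO tested for ERR pathway antagonism in NTP's ERR cell line; 18 h, 37 C exposure; ONE-Glo luminescence.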

[5] = qHTS assay to identify small molecule agonists of the estrogen related receptor (ERR) signaling pathway from Tox21 library (AID 1224849; calls by dose curve; note: nearly all actives have a fitted effect of over 15% in size); conditions: ERR reporter cell line, ONE-Glo luciferase, 18 h; at 92.4 µM (top of the series) unless noted
Method in brief: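 Luciferase activity in ERR pathway reporter cells served as the agonist readout; exposure lasted 18 h at 37 C, with ONE-Glo detection after 30 min at room temperature.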

[6] = qHTS RealTime-Glo MT Cell Viability Assay in HepG2 cells - 24 hour (AID 1224867); note: nearly all actives have a fitted effect of over 50% in size; note: potency is the fitted concentration of half-maximal effect
Method in brief: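 qHTS, HepG2, 600 cells/well, RealTime-Glo (NanoLuc + prosubstrate) added with cells; 5 h preincubation; DMSO compound addition; 37 C; luminescence at 0/8/16/24/32/40 h.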

[7] = qHTS RealTime-Glo MT Cell Viability Assay in HEK293 cells - 32 hour (AID 1224868); note: nearly all actives have a fitted effect of over 50% in size; note: potency is the fitted concentration of half-maximal effect
Method in brief: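 Assay medium contained NanoLuc luciferase plus cell-permeant prosubstrate, added with HEK293 cells at 600 cells/well. After 5 h at 37 C/5% CO2 compounds were added; plates stayed at 37 C for 40 h with serial luminescence reads.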

[8] = A CellTox Green Cytotoxicity Assay to monitor cytotoxicity in HEK293 cells - 0 hour (AID 1224869); note: nearly all actives have a fitted effect of over 50% in size
Method in brief: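 Real-time, in one plate: 600 HEK293 cells/well with dead-cell DNA dye, pinned compound after 5 h, 37 C incubation over 40 h; viable cells give no appreciable fluorescence.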

[9] = qHTS RealTime-Glo MT Cell Viability Assay in HepG2 cells - 40 hour (AID 1224870); note: nearly all actives have a fitted effect of over 50% in size; note: potency is the fitted concentration of half-maximal effect
Method in brief: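 HepG2 cells mixed with RealTime-Glo MT reagents (NanoLuc plus cell-permeant prosubstrate) were seeded at 600 cells/well, incubated 5 h at 37 C/5% CO2, then pinned with compounds in DMSO; nonlytic luminescence tracked viability during 40 h treatment.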
% is set by controls: 0 for no effect and ±100 for the full control effect.

OCCN1CCN(CC/C=C2/c3ccccc3Sc3ccc(C(F)(F)F)cc32)CC1
active: Potency [1] 21.3 µM | Potency [3] 55.2 µM | Potency [4] 29.8 µM | Potency [6] 21.3 µM | Potency [7] 19 µM | Potency [9] 15.1 µM
inactive: Potency [2] | activity change, positive = activation [5] -67.6% [at 42.5 µM] | Potency [8]

C=C(C)C(=O)OCC[N+](C)(C)C
inactive: Potency [1] | Potency [2] | Potency [3] | Potency [6] | Potency [7] | Potency [8] | Potency [9]

CCN(C(=O)c1cc(C)cc(OC[C@H](C)Nc2ccncc2)c1)C(C)C
inactive: Potency [1] | Potency [2] | Potency [3] | Potency [6] | Potency [7] | Potency [8] | Potency [9]

Cc1[nH]cnc1C[C@H]1CCc2c(C)c3ccccc3n2C1=O
active: Potency [3] 87.6 µM | Potency [4] 26.6 µM | Potency [6] 38 µM | Potency [7] 23.9 µM | Potency [9] 42.6 µM
inactive: Potency [1] | Potency [2] | activity change, positive = activation [5] -63.7% | Potency [8]

CCCCC(CC)CN=C(N)NC(N)=NCCCCCCN=C(N)NC(N)=NCC(CC)CCCC (stereo not given)
inactive: Potency [2] | activity change, positive = activation [5] -65.1% [at 42.5 µM] | Potency [8]
active: Potency [1] 23.9 µM | Potency [3] 43.8 µM | Potency [4] 6.68 µM | Potency [6] 8.49 µM | Potency [7] 5.35 µM | Potency [9] 8.49 µM

Cc1c(C)c2c(c(C)c1O)CCC(C)(COc1ccc(CC3SC(=O)NC3=O)cc1)O2 (stereo not given)
inactive: Potency [1] | Potency [2] | Potency [3] | Potency [6] | Potency [8] | Potency [9]
active: Potency [7] 38.9 µM

CCCCCCCCCCCCCCCCCC[N+](C)(C)Cc1ccccc1
active: Potency [1] 24.8 µM | Potency [3] 45.4 µM | Potency [4] 19.5 µM | Potency [6] 49.5 µM | Potency [7] 2.78 µM | Potency [9] 22.1 µM
inactive: Potency [2] | activity change, positive = activation [5] -81% | Potency [8]

Cc1oc(-c2ccccc2)nc1CCC(=O)c1ccc(CC2SC(=O)NC2=O)cc1 (stereo not given)
inactive: Potency [1] | Potency [2] | Potency [3] | activity change, positive = activation [5] -19.2% [at 42.5 µM] | Potency [6] | Potency [7] | Potency [8] | Potency [9]

CCC(N)(CO)CO
inactive: Potency [1] | Potency [2] | Potency [3] | Potency [4] | activity change, positive = activation [5] 6.45% | Potency [6] | Potency [7] | Potency [8] | Potency [9]

O=C(O)c1c(Cl)cccc1Cl
inactive: Potency [1] | Potency [2] | Potency [3] | Potency [6] | Potency [7] | Potency [8] | Potency [9]

O=C(NO)C1(NS(=O)(=O)c2ccc(Oc3ccc(F)cc3)cc2)CCOCC1
inactive: Potency [1] | Potency [2] | Potency [3] | activity change, positive = activation [5] -35.1% | Potency [6] | Potency [8] | Potency [9]
active: Potency [4] 27.3 µM

CN(C)[C@@H]1C(=O)C(C(N)=O)=C(O)[C@@]2(O)C(=O)C3=C(O)c4c(O)ccc(Cl)c4[C@@H](O)[C@H]3C[C@@H]12
inactive: Potency [1] | Potency [2] | Potency [3] | Potency [4] | activity change, positive = activation [5] -10.9% [at 42.5 µM] | Potency [6] | Potency [7] | Potency [8] | Potency [9]

CCOC(=O)O[C@H](C)OC(=O)c1ccc2c(c1)cc(C(=O)NC1CCN(C(C)C)CC1)n2Cc1cc(-c2ccc(Cl)s2)on1
inactive: Potency [8]
active: Potency [1] 28.9 µM | Potency [2] 42 µM | Potency [3] 37.5 µM | Potency [6] 11.5 µM | Potency [7] 11.5 µM | Potency [9] 10.2 µM

c1ccc(CSCc2ccccc2)cc1
inactive: Potency [1] | Potency [2] | Potency [3] | Potency [6] | Potency [7] | Potency [8] | Potency [9]

CN(C)[C@@H]1C(=O)C(C(N)=O)=C(O)[C@@]2(O)C(=O)C3=C(O)c4c(O)cccc4C[C@H]3C[C@@H]12
inactive: Potency [1] | Potency [2] | Potency [3] | activity change, positive = activation [5] -27.8% [at 42.5 µM] | Potency [6] | Potency [7] | Potency [8] | Potency [9]

CCOc1nc2cccc(C(=O)OC(C)OC(=O)OC3CCCCC3)c2n1Cc1ccc(-c2ccccc2-c2nn[nH]n2)cc1 (stereo not given)
inactive: activity change, positive = activation [5] -65.4% | Potency [8]
active: Potency [1] 19.5 µM | Potency [2] 45 µM | Potency [3] 63.5 µM | Potency [4] 34.3 µM | Potency [7] 9.76 µM

CCCCCCCCCCCCCCCC[N+](C)(C)CCN(Cc1ccc(OC)cc1)c1ncccn1
inactive: Potency [2] | activity change, positive = activation [5] -53.6% [at 42.5 µM] | Potency [8]
active: Potency [1] 21.3 µM | Potency [3] 43.8 µM | Potency [4] 21.1 µM | Potency [6] 6.74 µM | Potency [7] 0.952 µM | Potency [9] 5.35 µM

Clc1ccc2n[nH]nc2c1
inactive: Potency [1] | Potency [2] | Potency [3] | Potency [6] | Potency [7] | Potency [8] | Potency [9]

CC(C)=CCOc1ccc(/C=C/C(=O)c2ccc(OCC=C(C)C)cc2OCC(=O)O)cc1
inactive: Potency [1] | Potency [2] | Potency [3] | activity change, positive = activation [5] -23.7% [at 42.5 µM] | Potency [6] | Potency [7] | Potency [8] | Potency [9]

CCCN(CCC)C(=O)C(CCC(=O)OCCCN1CCN(CCOC(=O)Cc2c(C)n(C(=O)c3ccc(Cl)cc3)c3ccc(OC)cc23)CC1)NC(=O)c1ccccc1 (stereo not given)
inactive: Potency [2] | Potency [3] | activity change, positive = activation [5] -47.5% [at 42.5 µM] | Potency [8] | Potency [9]
active: Potency [1] 19 µM | Potency [4] 29.8 µM

O=C1C=CC(=O)N1c1ccc(Cc2ccc(N3C(=O)C=CC3=O)cc2)cc1
inactive: Potency [2] | Potency [8]
active: Potency [1] 11 µM | Potency [3] 50.5 µM | Potency [6] 12.3 µM | Potency [7] 11 µM | Potency [9] 15.5 µM

Reference: PubChem BioAssay (Tox21)
